Assay results published in PubChem BioAssay AID1159580 (chemical genetic matrix, 2015).
Among all 5,500 compounds or so, about 2,000 (36%) were called active. About 18% were inconclusive and are not listed. Cut-off read from the data, not from the text of the source: active = normalized growth mostly below about 0.91 (no sharp cut-off); inconclusive = no clear call, values can overlap the other calls; inactive = mostly above about 0.92. The list shows a part of the results.

Experiment: chemical genetic growth profiling, strain panel (AID 1159580);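 note: tested at 20 µM; growth read once vehicle control cultures reached saturation at 30 °C; 1 = growth at the plate median or of vehicle wells; lower values mean less growth of the strain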
Details: growth OD
[1] = S. cerevisiae deletion strains, locus YDR150W, strain NUM1, stronger effect = lower value
[2] = S. cerevisiae deletion strains, locus YGR078C, strain PAC10, stronger effect = lower value
[3] = S. cerevisiae deletion strains, locus YMR307W, strain GAS1, stronger effect = lower value
[4] = S. cerevisiae deletion strains, locus YNL128W, strain TEP1, stronger effect = lower value
[5] = S. cerevisiae deletion strains, locus YNL322C, strain KRE1, stronger effect = lower value
[6] = S. cerevisiae deletion strains, locus YPL055C, strain LGE1, stronger effect = lower value
[7] = S. cerevisiae deletion strains, locus YPL241C, strain CIN2, stronger effect = lower value

Measured: normalized growth

CNCCc1c[nH]c2ccc(O)cc12
inactive: S. cerevisiae deletion strains, locus YAL040C, strain CLN3, stronger effect = lower value 1.01 | S. cerevisiae deletion strains, locus YCL061C, strain MRC1 (second series), stronger effect = lower value 1.01 | [1] 0.994 | S. cerevisiae deletion strains, locus YDR363W, strain ESC2, stronger effect = lower value 1.01 | S. cerevisiae deletion strains, locus YER002W, strain NOP16, stronger effect = lower value 1.01 | [2] 1.02 | [3] 1 | [4] 1 | S. cerevisiae deletion strains, locus YNL175C, strain NOP13, stronger effect = lower value 1.01 | S. cerevisiae deletion strains, locus YNL197C, strain WHI3, stronger effect = lower value 1.02 | S. cerevisiae deletion strains, locus YNL224C, strain SQS1, stronger effect = lower value 1.01 | [5] 1.02 | S. cerevisiae deletion strains, locus YOR083W, strain WHI5 (second series), stronger effect = lower value 1.01 | [6] 1.01 | [7] 1

NCCc1cccc(O)c1
inactive: S. cerevisiae deletion strains, locus YAL013W, strain DEP1, stronger effect = lower value 1.01 | S. cerevisiae deletion strains, locus YBR021W, strain FUR4, stronger effect = lower value 0.972 | S. cerevisiae deletion strains, locus YBR229C, strain ROT2, stronger effect = lower value 0.983 | S. cerevisiae deletion strains, locus YCL029C, strain bik1, stronger effect = lower value 0.981 | S. cerevisiae deletion strains, locus YDL035C, strain GPR1, stronger effect = lower value 1.01 | S. cerevisiae deletion strains, locus YDL074C, strain BRE1, stronger effect = lower value 1.01 | S. cerevisiae deletion strains, locus YDL101C, strain DUN1, stronger effect = lower value 0.985 | S. cerevisiae deletion strains, locus YDL134C, strain PPH21, stronger effect = lower value 0.984 | S. cerevisiae deletion strains, locus YDL185W, strain tfp1, stronger effect = lower value 0.989 | S. cerevisiae deletion strains, locus YDL192W, strain arf1, stronger effect = lower value 0.979 | S. cerevisiae deletion strains, locus YDR101C, strain arx1, stronger effect = lower value 0.985 | [1] 1 | S. cerevisiae deletion strains, locus YDR162C, strain NBP2, stronger effect = lower value 0.996 | S. cerevisiae deletion strains, locus YDR318W, strain mcm21, stronger effect = lower value 0.983 | S. cerevisiae deletion strains, locus YDR388W, stronger effect = lower value 0.981 | S. cerevisiae deletion strains, locus YDR502C, strain sam2, stronger effect = lower value 0.992 | S. cerevisiae deletion strains, locus YEL061C, strain CIN8, stronger effect = lower value 0.994 | S. cerevisiae deletion strains, locus YER110C, stronger effect = lower value 0.985 | S. cerevisiae deletion strains, locus YER155C, strain BEM2, stronger effect = lower value 0.951 | S. cerevisiae deletion strains, locus YER167W, strain BCK2, stronger effect = lower value 0.982 | S. cerevisiae deletion strains, locus YGL078C, strain dbp3, stronger effect = lower value 0.989 | S. cerevisiae deletion strains, locus YGL086W, strain mad1, stronger effect = lower value 0.976 | S. cerevisiae deletion strains, locus YGL248W, strain PDE1, stronger effect = lower value 0.982 | [2] 1 | S. cerevisiae deletion strains, locus YGR135W, strain pre9, stronger effect = lower value 0.982 | S. cerevisiae deletion strains, locus YGR229C, strain SMI1, stronger effect = lower value 1.05 | S. cerevisiae deletion strains, locus YGR252W, strain gcn5, stronger effect = lower value 0.952 | S. cerevisiae deletion strains, locus YHR030C, strain SLT2, stronger effect = lower value 0.994 | S. cerevisiae deletion strains, locus YHR079C, strain IRE1 (second series), stronger effect = lower value 0.986 | S. cerevisiae deletion strains, locus YHR094C, strain hxt1, stronger effect = lower value 0.992 | S. cerevisiae deletion strains, locus YHR129C, strain ARP1, stronger effect = lower value 0.987 | S. cerevisiae deletion strains, locus YHR200W, strain rpn10, stronger effect = lower value 0.974 | S. cerevisiae deletion strains, locus YIL066C, strain RNR3, stronger effect = lower value 0.996 | S. cerevisiae deletion strains, locus YIL073C, strain SPO22, stronger effect = lower value 0.946 | S. cerevisiae deletion strains, locus YIL125W, strain kgd1, stronger effect = lower value 0.984 | S. cerevisiae deletion strains, locus YIR030C, strain dcg1, stronger effect = lower value 0.991 | S. cerevisiae deletion strains, locus YJL095W, strain BCK1, stronger effect = lower value 1 | S. cerevisiae deletion strains, locus YJL134W, strain LCB3, stronger effect = lower value 0.992 | S. cerevisiae deletion strains, locus YJL168C, strain set2, stronger effect = lower value 0.987 | S. cerevisiae deletion strains, locus YJL187C, strain SWE1 (second series), stronger effect = lower value 0.991 | S. cerevisiae deletion strains, locus YJR043C, strain POL32, stronger effect = lower value 0.979 | S. cerevisiae deletion strains, locus YJR075W, strain HOC1, stronger effect = lower value 0.998 | S. cerevisiae deletion strains, locus YKL009W, strain mrt4, stronger effect = lower value 0.965 | S. cerevisiae deletion strains, locus YKL068W, stronger effect = lower value 0.992 | S. cerevisiae deletion strains, locus YKL085W, strain MDH1 (second series), stronger effect = lower value 0.987 | S. cerevisiae deletion strains, locus YKL085W, strain MDH1, stronger effect = lower value 0.987 | S. cerevisiae deletion strains, locus YKL190W, strain CNB1, stronger effect = lower value 0.997 | S. cerevisiae deletion strains, locus YKR001C, strain vps1, stronger effect = lower value 0.976 | S. cerevisiae deletion strains, locus YLR039C, strain RIC1, stronger effect = lower value 0.972 | S. cerevisiae deletion strains, locus YLR058C, strain SHM2, stronger effect = lower value 0.992 | S. cerevisiae deletion strains, locus YLR102C, strain apc9, stronger effect = lower value 0.99 | S. cerevisiae deletion strains, locus YLR262C, strain YPT6, stronger effect = lower value 0.997 | S. cerevisiae deletion strains, locus YLR268W, strain sec22, stronger effect = lower value 0.989 | S. cerevisiae deletion strains, locus YLR330W, strain CHS5, stronger effect = lower value 0.99 | S. cerevisiae deletion strains, locus YLR342W, strain FKS1 (second series), stronger effect = lower value 0.963 | S. cerevisiae deletion strains, locus YLR371W, strain rom2, stronger effect = lower value 0.991 | S. cerevisiae deletion strains, locus YLR418C, strain cdc73, stronger effect = lower value 0.985 | S. cerevisiae deletion strains, locus YML016C, strain PPZ1, stronger effect = lower value 0.985 | S. cerevisiae deletion strains, locus YML032C, strain rad52, stronger effect = lower value 0.978 | S. cerevisiae deletion strains, locus YML124C, strain tub3, stronger effect = lower value 0.989 | S. cerevisiae deletion strains, locus YMR078C, strain ctf18, stronger effect = lower value 0.983 | S. cerevisiae deletion strains, locus YMR223W, strain ubp8, stronger effect = lower value 0.979 | S. cerevisiae deletion strains, locus YMR263W, strain SAP30, stronger effect = lower value 1 | [3] 0.991 | S. cerevisiae deletion strains, locus YNL067W, strain RPL9B, stronger effect = lower value 1.01 | [4] 1.03 | S. cerevisiae deletion strains, locus YNL153C, strain GIM3, stronger effect = lower value 0.996 | S. cerevisiae deletion strains, locus YNL233W, strain BNI4, stronger effect = lower value 0.989 | S. cerevisiae deletion strains, locus YNL250W, strain rad50, stronger effect = lower value 0.984 | S. cerevisiae deletion strains, locus YNL271C, strain bni1, stronger effect = lower value 0.991 | S. cerevisiae deletion strains, locus YNL298W, strain CLA4, stronger effect = lower value 0.98 | S. cerevisiae deletion strains, locus YNL307C, strain MCK1, stronger effect = lower value 0.981 | [5] 0.998 | S. cerevisiae deletion strains, locus YNR052C, strain pop2, stronger effect = lower value 0.987 | S. cerevisiae deletion strains, locus YOL006C, strain TOP1, stronger effect = lower value 0.986 | S. cerevisiae deletion strains, locus YOL012C, strain htz1 0.834 | S. cerevisiae deletion strains, locus YOL147C, strain pex11, stronger effect = lower value 0.986 | S. cerevisiae deletion strains, locus YOR061W, strain CKA2, stronger effect = lower value 0.991 | S. cerevisiae deletion strains, locus YOR069W, strain VPS5, stronger effect = lower value 0.988 | S. cerevisiae deletion strains, locus YOR136W, strain idh2, stronger effect = lower value 0.975 | S. cerevisiae deletion strains, locus YOR144C, strain elg1, stronger effect = lower value 0.986 | S. cerevisiae deletion strains, locus YOR184W, strain ser1, stronger effect = lower value 0.965 | S. cerevisiae deletion strains, locus YOR316C, strain cot1, stronger effect = lower value 0.989 | [6] 1.04 | [7] 1 | S. cerevisiae deletion strains, locus YPR119W, strain clb2, stronger effect = lower value 0.992 | S. cerevisiae deletion strains, locus YPR141C, strain kar3, stronger effect = lower value 0.988 | S. cerevisiae deletion strains, locus YPR163C, strain tif3, stronger effect = lower value 0.984 | S. cerevisiae deletion strains, locus YPR167C, strain met16, stronger effect = lower value 0.981 | S. cerevisiae deletion strains, strain wtn01, stronger effect = lower value 0.987 | S. cerevisiae strains, strain wild type, stronger effect = lower value 1.02
